In the library only some 0.86% were active in any assay of this set; here they are far more common.
BJeLR viab HTS – compounds reducing viability of BJeLR cells | BJeLR fibroblasts viability, CellTiterGlo ATP luminescence, 48 h; HRASV12, hTERT and SV40 LT/ST transformed | viability loss activity score, % (concentration not given with the values) | hit rate 0.64% among 30,000 | AID 2275; in the data active = viability loss activity score above about 50%;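 also: higher score means fewer live cells and less ATP luminescence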
A1 inh – inhibitors of A1 | MEF A1-2A-BIM cells, caspase-Glo luminescence, 3 h; percent of clofoctol signal, DMSO as zero | caspase activation, % (test concentration not listed) | hit rate 0.51% among 21,000 | AID 2241;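 active = most replicate scores above 10, or exactly half above 10 with mean activity above 10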;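 also: effector caspase 3 and 7 activity cleaving a DEVD luciferin substrate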
* hit, by the source's call; / = no result given.

SMILES | BJeLR viab HTS | A1 inh
CCC1CN2CCC3(C(=O)Nc4cccc(O)c43)C2CC1/C(=C/OC)C(=O)OC (stereo not drawn) | -6.0 | 0.4
CC(=O)OCC(=O)[C@H]1CC[C@H]2[C@@H]3CC[C@H]4C[C@H](O)CC[C@]4(C)[C@H]3C(=O)C[C@]12C | -4.2 | 0.4
CC(=O)NC1C(OC2OC(CC(O)C3OC(n4ccc(=O)[nH]c4=O)C(O)C3O)C(O)C(O)C2NC(=O)/C=C/CCCCCCCCCC(C)C)OC(CO)C(O)C1O (stereo not drawn) | 9.7 | 3.1
C/C=C(\C)[C@H](O)[C@H](C)/C=C(C)/C=C/C/C(C)=C/Cc1[nH]c(OC)c(OC)c(=O)c1C | 25.8 | 0.0
CC(=O)OC1CCC2(C)C(CC[C@@H]3[C@@H]2CCC2(C)C(C4=CC(=O)OC4)CCC32O)C1 (stereo partly drawn) | 88.8* | -0.4
O=C(CCl)c1cc(Br)c(Br)s1 | 34.7 | 3.7
CC(=O)O[C@H]1CC[C@]2(C=O)[C@H]3CC[C@]4(C)[C@@H](C5=CC(=O)OC5)CC[C@]4(O)[C@@H]3CC[C@]2(O)C1 | 111.0* | 0.3
c1cncc(C2N=C(c3cnccn3)NN2)c1 (stereo not drawn) | -4.2 | -3.2
CC[C@@H](C)C(=O)O[C@H]1[C@H](O)[C@H]2[C@@H](CN3C[C@@H](C)CC[C@H]3[C@@]2(C)O)C2C[C@]34O[C@@]5(O)[C@@H](OC(=O)[C@](C)(O)CC)CC[C@@]3(C)[C@@H]5[C@@H](OC(C)=O)[C@@H](OC(C)=O)[C@H]4[C@@]21O (stereo partly drawn) | -12.0 | -1.0
CC1C/C=C/C2C3OC3(C)C(C)C3C(Cc4ccccc4)NC(=O)C23OC(=O)O/C=C/C(C)(O)C1=O (stereo not drawn) | 2.8 | 16.0*
Cc1cccc(C)c1NC1=NCCS1 | 10.3 | -0.5
C[C@H]1O[C@@H](O[C@H]2[C@@H](O)C[C@H](O[C@H]3[C@@H](O)C[C@H](O[C@H]4CC[C@]5(C)C6CC[C@]7(C)[C@@H](C8=CC(=O)OC8)CC[C@]7(O)C6CC[C@@H]5C4)O[C@@H]3C)O[C@@H]2C)C[C@H](O)[C@@H]1O (stereo partly drawn) | 112.9* | 0.8
CO[C@H]1[C@@H](O)[C@@H](C)O[C@@H](O[C@@H]2C=C3C(OC(C)=O)CC4(O)C(CC[C@]5(C)[C@@H](C6=CC(=O)OC6)CC[C@]45O)[C@@]3(C)CC2)[C@@H]1O (stereo partly drawn) | 114.9* | 0.6
CC(C)n1[nH]c(=O)c2c1NC(=O)CSC2c1ccc(Br)cc1 (stereo not drawn) | -10.4 | 0.7
COC1CC(O[C@H]2CC[C@@]3(C)C(CCC4C3CC[C@]3(C)C(C5=CC(=O)OC5)CCC43O)C2)OC(C)C1OC1OC(COC2OC(CO)C(O)C(O)C2O)C(O)C(O)C1O (stereo partly drawn) | 93.5* | 0.1
C[C@]12CC[C@H](O)C[C@H]1CC[C@@H]1[C@@H]2CC[C@]2(C)[C@@H](C3=CC(=O)OC3)CC[C@]12O | 90.7* | -0.6
CC1=CC(=O)C2=C(C)C[C@H](O)[C@@H]3[C@H](OC(=O)[C@H]3C)[C@H]12 | 4.6 | -0.1
CCOc1ccc(C(Nc2ccccc2)P2(=S)OCCCO2)cc1 (stereo not drawn) | 2.0 | /
CCC(O)CC1CCCC(CC(O)c2ccccc2)N1C (stereo not drawn) | -10.8 | 0.3
CN1C(=O)NC(=O)/C(=C\C=C\c2ccco2)C1=O | -2.7 | -0.1
CN1Cc2c(ccc3c2OCO3)[C@@H]2[C@H]1c1cc3c(cc1C[C@@H]2O)OCO3 | 41.1 | 1.9
C[C@]12CC[C@H](O)C[C@H]1CC[C@@H]1[C@@H]2C[C@@H](O)[C@]2(C)[C@@H](C3=CC(=O)OC3)CC[C@]12O | 83.2* | -0.3
CN(C)c1ccc(/C=C/C=C2/C(=O)NC(=O)N(c3ccccc3)C2=O)cc1 | 60.0* | /
COC1CC(OC2CCC3(C)C(CCC4(O)C3CC(OC(=O)c3ccccc3)C3(C)C(O)(C(C)=O)CCC43O)C2)OC(C)C1OC1CC(OC)C(OC2OC(C)C(O)C(OC)C2O)C(C)O1 (stereo not drawn) | -7.3 | -0.5
CN(C)C(=O)Oc1nnc(SCCS(=O)(=O)c2ccc(F)cc2)n1-c1ccccc1 | -1.7 | -0.5
C[C@@H]1CCC/C=C/[C@H]2C[C@@H](O)C[C@@H]2[C@@H](O)/C=C\C(=O)O1 | 39.0 | 4.8
CC12CC[C@H]3C(CCC4(O)CC(O)CCC34O)C1(O)CCC2C1=CC(=O)OC1 (stereo partly drawn) | 3.4 | -0.3
CCNCC(O)c1cccc(OC(=O)c2ccccc2C)c1 (stereo not drawn) | -6.7 | -0.2
CO[C@H]1[C@@H](O)[C@@H](C)O[C@@H](OC2CCC3(C)C(CC[C@@H]4[C@@H]3CCC3(C)C(C5=CC(=O)OC5)C(O)CC43O)C2)[C@@H]1O (stereo partly drawn) | 110.7* | 0.2

Screening data deposited in PubChem BioAssay by Broad Institute.
